Consider 40 molecules from PubChem BioAssay (Tox21).

Several values for one entry are separate records, joined by “and”; a condition that tells them apart may be missing. Identical values can stand only once. Results filed as inconclusive are left out. Activity calls are given as the source filed them. Calls come from the whole dose curve; as a rule, active = well fitted activation curve with a large enough effect in the signal ratio in the repeat runs (not every such curve was filed as active); inconclusive = weak or mixed curves, or effect the other way; inactive = no such curve, though single readings can be large or run the other way; the % refers to the signal ratio.
% is set by controls: 0 for no effect and ±100 for the full control effect; potency is the fitted concentration of half-maximal effect.

A short description of the test: qHTS assay for small molecule agonists of the antioxidant response element (ARE) signaling pathway (AID 743202). The following applies: HepG2 ARE-bla reporter, beta-lactamase FRET, 16 h; series mostly up to 73.3 µM; activation: at the top concentration. From the text: U.S. Tox21 Program National Center for Advancing Translational Sciences [NCATS] NIH Chemical Genomics Center [NCGC] U.S. Environmental Protection Agency [EPA] National Institutes of Environmental Health Sciences [NIEHS] National Toxicology Program [NTP] U.S. Food and Drug Administration [FDA] Tox21 Assay Overview: Oxidative stress has been implicated in the pathogenesis of a variety of diseases ranging from cancer to neurodegeneration. The antioxidant response element (ARE) signaling pathway plays an important role in the amelioration of oxidative stress. The CellSensor ARE-bla HepG2 cell line (Invitrogen) can be used for analyzing the Nrf2/antioxidant response signaling pathway. Nrf2 (NF-E2-related factor 2) and Nrf1 are transcription factors that bind to AREs and activate these genes. The CellSensor ARE-bla Hep G2 cell line contains a beta-lactamase reporter gene under control of the Antioxidant Response Element (ARE) stably integrated into HepG2 cells. The activation of the report gene under culture conditions can be detected by fluorescence intensity. This cell line has been used to screen the Tox21 10K compound library to identify agonists that induce oxidative stress.
Tox21 Assay Protocol Summary: The ARE-bla cells were dispensed at 2,000 cells/5 ul/well in 1536-well black wall/clear bottom plates using a Multidrop dispenser. After the assay plates were incubated at a 37 C/5% CO2 incubator for 5 hours, 23 nL of compounds dissolved in DMSO, positive controls or DMSO only was transferred to the assay plate by a pin tool. The plates were incubated at 37 C for 16 hours. After 1 uL of LiveBLAzer B/G FRET substrate was added using a Flying Reagent Dispenser, the plates were incubated at room temperature for 2 hours, and fluorescence intensity was measured by an Envision plate reader.
For the molecule `Cc1cccc([N+](=O)[O-])c1C`, the Potency result was “inactive”.
Same read-out and setting: next, `CC(CCC(=O)O)(c1ccc(O)cc1)c1ccc(O)cc1`: “inactive”; `Cc1ccc(C)c(O)c1C`: “inactive”.
Turning to `CCC(C)OC(=O)c1ccc(O)cc1` (stereo not given), the “activation” value is -2.07% [at 94.8 µM] (inactive).
On the same count and under the same terms, to `OC1CCCCCCCCCCC1` belongs -3.8% [at 94.8 µM] (inactive).
On to `Cc1c(OCC(F)(F)F)ccnc1CS(=O)c1nc2ccccc2[nH]1` (stereo not given), for which the Potency is 8.41 µM (active).
On the same count and under the same terms, next, `CC(=O)c1ccccn1`: “inactive”.
Same read-out and setting: next, `COC(=O)Nc1nc2ccc(S(=O)c3ccccc3)cc2[nH]1` (stereo not given): “inactive”; `Cc1cccc(C(=O)O)c1`: “inactive”.
On the same count and under the same terms, to `OC[C@H]1O[C@@H]2O[C@H]3[C@H](O)[C@@H](O)[C@@H](O[C@H]4[C@H](O)[C@@H](O)[C@@H](O[C@H]5[C@H](O)[C@@H](O)[C@@H](O[C@H]6[C@H](O)[C@@H](O)[C@@H](O[C@H]7[C@H](O)[C@@H](O)[C@@H](O[C@H]8[C@H](O)[C@@H](O)[C@@H](O[C@H]1[C@H](O)[C@H]2O)O[C@@H]8CO)O[C@@H]7CO)O[C@@H]6CO)O[C@@H]5CO)O[C@@H]4CO)O[C@@H]3CO` belongs “inactive”.
`O=C(c1ccccc1)c1ccc(O)cc1O`: the Potency is 30.6 µM (active).
Same read-out and setting: next, `c1ccc2c(c1)c1cccc3ccc4cccc2c4c31`: 60.7 µM (active).
On the same count and under the same terms, next, `C/C=C/C(=O)O`: “inactive”.
As for `CN(C)C(=N)N=C(N)N`, the “activation” value was -5.1% (inactive).
As to `CC1=CCC(C(C)(C)O)CC1` (stereo not given), the “activation” value was 4.96% (inactive).
With `C=C(C)C(=O)OCCOC(=O)C(=C)C`, the Potency entry is “inactive”.
Same read-out and setting: next, `CCC(C)c1ccccc1O` (stereo not given): “inactive”.
On to `CC(=O)CC/C=C(\C)CCC=C(C)C`, for which the “activation” value was 0.0888% [at 94.8 µM] (inactive).
For `Cc1ncc[nH]1`, the Potency result is “inactive”.
As for `COC(C)COC(C)COC(C)CO` (stereo not given), the “activation” value is 1.12% (inactive).
Still for that read-out and setting: to `O=C(Nc1ccc([N+](=O)[O-])cc1Cl)c1cc(Cl)ccc1O` belongs -23.7% [at 34.3 µM] (inactive); to `C[C@]12CCC(=O)C=C1CC[C@@H]1[C@@H]2C(=O)C[C@@]2(C)[C@H]1CC[C@]2(O)C(=O)CO`, -3.93% (inactive).
Same read-out and setting: next, `CC(=O)Oc1ccccc1C(=O)Nc1ncc([N+](=O)[O-])s1`: -3.53% (inactive).
Regarding `CCCC(=O)O`, the Potency result was “inactive”.
With `CCCCC(CC)COCC1CO1` (stereo not given), the “activation” value was 1.4% (inactive).
As for `COC(=O)CCC(=O)OC`, the Potency entry was “inactive”.
Still for that read-out and setting: next, `Nc1ncn([C@@H]2O[C@H](CO)[C@@H](O)[C@H]2O)c(=O)n1`: 1.54 µM (active) and 2.66 µM (active).
Same read-out and setting: to `CC(=O)C1(C)CC2=C(CCCC2(C)C)CC1C` (stereo not given) belongs “inactive”.
As for `CCC(C)CO` (stereo not given), the “activation” value was 4.23% (inactive).
Same read-out and setting: next, `COc1ccc(OC)c(C(O)CNC(=O)CN)c1` (stereo not given): -11.4% (inactive); `CCCCCCCCCCCO`: 3.17% [at 94.8 µM] (inactive).
Regarding `CCCCCCCCCC(=O)OC`, the Potency entry is “inactive”.
On the same count and under the same terms, next, `C[Si](C)(C)O[Si](C)(C)C`: “inactive”; `CC(C)=CCC/C(C)=C\CO`: “inactive”.
Consider `Cn1cnc([N+](=O)[O-])c1Sc1ncnc2nc[nH]c12`, for which the Potency is 8.41 µM (active).
On the same count and under the same terms, next, `O=c1oc(=O)c2cc3c(=O)oc(=O)c3cc12`: 2.73 µM (active); `OCCO`: “inactive”.
The same measure, in the same setting: next, `O=[N+]([O-])c1ccc2c(c1)Cc1ccccc1-2`: 61.1 µM (active).
On to `c1ccc(Nc2ccccc2)cc1`, for which the “activation” value was 6.65% (inactive).
On to `O=C(c1ccccc1)c1ccccc1O`, for which the Potency result was “inactive”.
